# Screening data: PubChem, several laboratories
# Most compounds without a hit are left out; they make up all but 4.3% or so of the library.
# HSF1 inh = HSF1 inhibitors in luciferase reporter cells, primary screen, cell-based, NIH3T3, luminescence; NIH3T3-HGL HSE-luciferase, MG132-induced, luminescence 8 h; active compounds read low; activity change, negative = inhibition, % at 7.5 µM (by protocol); hit rate 0.77% among 300,000;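 active = more than half of replicate wells show activity change below -50%, luminescence cut by over half; inconclusive = some wells, but at most half, below -50%; inactive = no replicate well below -50%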;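 note: luciferase reports HSF-1 transcriptional activity via heat shock element; 0% = median of DMSO wells and -100% = zero luminescence signal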
# HSF-1 act = HSF-1 activators, primary screen, NIH3T3-HGL cells, MG132 stress, luminescence, single point; NIH3T3-HGL HSF-1 luciferase reporter, 8 h; 100% = twice DMSO control signal; activation, % at 9 µM; hit rate 1.7% among 300,000; AID 504408, 2011;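 active = mean replicate activation of at least 50% with a set share of replicates each reaching 50%; inconclusive = only one of those two conditions met; inactive = mean below 50% and too few replicates reaching it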;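 note: 0% = median of the neutral control wells and 100% = twice that signal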
# MITF act = activators of MITF-driven TRPM1 promoter reporter, primary screen, cell-based, SK-MEL-5, luciferase, single point; SK-MEL-5 TRPM1-promoter luciferase, 24 h; % of positive control, neutral wells = 0; activation, % at 12.5 µM; hit rate 0.75% among 300,000; AID 588334, 2011;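 active = mean activation of at least 80% with every replicate also reaching 80%; inconclusive = mean reaches 80% but some replicate falls short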;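 note: 0% = neutral control wells and 100% = parthenolide positive control wells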
# Wnt act = Wnt/beta-catenin pathway activators, primary screen, cell-based, plate reader, single point | Wnt/beta-catenin reporter cell assay, activator | activation, % at 9.35 µM | hit rate 1.2% among 300,000 | AID 743398, 2014; in the data active = activation above about 30%, passing the limit was not always enough; inconclusive = no clear call, values can overlap the other calls;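 note: 0% = neutral control wells and 100% = positive control wells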
# SMARCA2 activ = SMARCA2 (BRM) function activators, primary screen, cell-based, luminescence, high throughput | activation, % at 9.1 µM | hit rate 1% among 370,000 | AID 652017, 2013 | MG213 cells, MMTV-luciferase reporter, dexamethasone, overnight; in the data active = activation above about 7.8%;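 note: 0% = vehicle wells and 100% = reference activator wells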
# esBAF inh = Bmi1 luciferase reporter increase in mESCs, primary screen, esBAF inhibitor project, mouse ES cells, Bmi1 luciferase knock-in, single point | 24 h; 100% = twice the neutral-well signal | hit rate 2% among 350,000 | AID 602393, 2012 | reporter increase, % at 12.5 µM; in the data active = activation above about 40%; inconclusive = no clear call, values can overlap the other calls;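 note: 0% = median of the plate's neutral control wells and 100% = double that signal; a rise in the Bmi1 reporter signal indicates esBAF inhibition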
# * marks the source's active call; other numbers are inactive results; ? = inconclusive; nt = no result shown.
SMILES,HSF1 inh,HSF-1 act,MITF act,Wnt act,SMARCA2 activ,esBAF inh
O=C1C(=O)c2c(C(=O)c3ccccc3)coc2-c2ccccc21,20,40,29,27,-1,67*
COCOc1ccc(-c2cc(=O)c3c(O)cc(OCOC)cc3o2)cc1,3,3,nt,15,8,88*
COc1ccccc1-c1ccc([C@@H]2[C@H]3CN(S(=O)(=O)c4cn(C)cn4)CCCCN3[C@H]2CO)cc1,nt,nt,nt,nt,nt,5
COc1ccc(-c2nc(N)nc(N)n2)c(O)c1,nt,nt,42,29,5,48*
C[C@]12C=CC(=O)C=C1CC[C@@H]1C2C(O)C[C@@]2(C)C1CC[C@]2(O)C(=O)COC(=O)CCC(=O)NC(CC(=O)O)C(=O)O (stereo not given in full),-49,-49,-2,0,-2,2
Cc1ccc(-c2csc(NC(=O)N3CCOCC3)n2)cc1,7,34,11,24,-3,83*
Cc1ccc(C(=O)COC(=O)c2cccc([N+](=O)[O-])c2)s1,nt,nt,57,11,1,46*
CCCNC(=O)N(C)C[C@H]1Oc2ncc(-c3ccc(C(=O)N(C)C)cc3)cc2C(=O)N([C@H](C)CO)C[C@@H]1C,nt,nt,nt,nt,nt,2
CCN(CCCNC(=O)C1CCC(=O)N1Cc1ccccc1Cl)c1cccc(C)c1 (stereo not given),56,77*,15,nt,-1,10
Cc1ccc(-n2cc(C(=O)c3ccccc3O)cn2)cc1,-77*,-79,23,6,-4,-30
CCN(CCCNC(=O)CCc1nc(-c2ccc(C)cc2)no1)c1cccc(C)c1,57,59*,-5,nt,1,-3
COc1ccc(-c2cc(=O)[nH]c3ccccc23)cc1,nt,nt,-11,-1,-1,4
Cc1[nH]c2ccc(OCc3ccccc3)cc2c1CCN1C(=O)OC(C)(C)C1(C)O (stereo not given),-2,-1,nt,-3,2,2
COCCCNc1ccn2nc(-c3ccccc3)cc2n1,nt,nt,nt,-21,1,-62
N#C[C@H]1[C@@H](c2ccc(C3=CCCC3)cc2)[C@H](CO)N1C(=O)Cc1ccncc1,nt,nt,nt,nt,nt,-2
Cc1ccc(-c2nc3ccc(Cl)cn3c2Cc2ccccc2C(F)(F)F)cc1,nt,nt,nt,26,1,2
COc1ccc(S(=O)(=O)Nc2ccc3c(c2)C(=O)N([C@H](C)CO)C[C@H](C)[C@@H](CN(C)C(=O)NC(C)C)OCCCC[C@H](C)O3)cc1,nt,nt,nt,nt,nt,2
S=C(Nc1ccccc1)Nc1ccccn1,nt,nt,nt,0,0,20
CCCOc1ccc(C(=O)Nc2ccccc2[N+](=O)[O-])cc1,35,59*,58,nt,2,64*
CN(/N=C/c1ccncc1)c1cnc2ccccc2n1,8,44,35,37*,0,nt
CCCC(=O)Nc1ccc(NC(=O)c2ccco2)cn1,8,1,57,13,3,18
COc1cccc(C#Cc2ccc3c(c2)O[C@H](CN(C)C)[C@@H](C)CN([C@H](C)CO)S3(=O)=O)c1,nt,nt,nt,nt,nt,-8
O=C(Nc1nc2ccccc2s1)c1ccc(F)cc1,29,50,29,47*,2,10
CCCNC(=O)N[C@@H]1CC[C@@H](CCn2cc(-c3cccc(F)c3)nn2)O[C@H]1CO,nt,nt,nt,nt,nt,5
O=C(N/N=C/c1ccc(OC(=O)c2ccccc2Cl)cc1)c1ccccn1,19,41,96*,nt,nt,nt
SMILES,HSF1 inh,HSF-1 act,MITF act,Wnt act,SMARCA2 activ,esBAF inh
CCOC(=O)C(=O)c1c(-c2ccccc2)nc2ccccn12,-2,-4,-21,-1,0,nt
COc1ccc(-c2nnc(SCC(=O)N3CCCCC3)o2)cc1,5,22,35,5,3,38
Cc1[nH]c2ccccc2c1/C=C/c1nc2ccccc2c(=O)n1CCO,-1,0,19,5,4,37*
Cc1ccc(C2=NN(C(=O)c3cccs3)C(c3ccccc3O)C2)cc1 (stereo not given),54,80*,18,nt,4,nt
CSc1nnc2sc3cc(C)ccc3n12,nt,nt,nt,16,2,19
CCOC(=O)c1nn(-c2ccc(C)cc2)cc1C(=O)c1ccccc1,39,59*,nt,nt,4,79*
COc1ccc(NC(=O)Nc2ccc(OC)cc2)cc1,-3,23,62,nt,6,60*
c1ccc(-c2cnc(C3CCCCC3)o2)cc1,nt,nt,48,0,-1,53*
CC1CCC2(CC1)NC(=O)N(CC(=O)NCCc1c[nH]c3ccccc13)C2=O (stereo not given),nt,nt,-18,1,0,-2
Cc1ccc(NC(=O)c2cc3ccccc3cc2O)cc1,3,4,78,46*,-3,44*
Cc1ccc(C2=NN3C(C(=O)c4ccccc4)Oc4ccccc4C3C2)cc1 (stereo not given),12,22,nt,43*,3,68*
NC(=O)N/N=C\c1cc(Br)ccc1O,-4,-8,3,-4,-1,nt
CCCn1nc2cc(C(=O)NCCc3cccs3)ccc2c1OCC,5,11,71,19,4,72*
CCOC(=O)CCCNS(=O)(=O)c1c(C)ccc2nsnc12,-89*,-91,0,-7,0,10
OCc1cccc(-c2csc(C(O)c3ccccc3)n2)c1 (stereo not given),nt,nt,nt,-1,0,41*
Nc1cccc(CCc2ccncc2)c1,2,-6,nt,-1,-1,4
Cc1cc(C)cc(NC(=O)N2CCN(Cc3ccc4c(c3)OCO4)CC2)c1,-58*,-63,nt,3,3,-1
Cc1cc(-c2ccc(C(C)C)c(S(=O)(=O)NCCN3CCC(C)CC3)c2)on1,15,67*,-1,-3,-1,-5
COC(=O)c1ccc(NC(=O)C(=O)c2cccn2C)cc1,20,61*,18,11,7,nt
C[C@@H](NC(=O)C[C@@H]1CC[C@@H](NC(=O)C2CCC2)[C@H](CO)O1)c1ccccc1,nt,nt,nt,nt,nt,-10
O=c1sc2ccccc2n1COc1ccccc1,nt,nt,10,nt,0,?
